# Measurements from the supplement of paper PMC6555819.
# Tested on: VDR homodimer (NR concentration 270 nM)
# Assay: PBM binding z-score (relative to random genomic background probes); higher = stronger binding; sequences stand for … in GC…GCGATTGACAGCGTAGAATGAAGG
# Method in brief: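 Antibodies against each partner of ligand-free nuclear receptor dimers (one per run) detected binding on custom Agilent 4×180K protein-binding microarrays after 1 h incubation. The double-stranded probes had 34-nt variable regions carrying direct-repeat seeds, single-nucleotide variants, half-site ablations and random human genomic background sequences. Binding z-scores, from regression-normalized fluorescence, use the random background probes as reference.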
row,Sequence,PBM binding z-score
1,AATACAGGGCCACTAGGCCAGAGTAGGTACGAAT,0.318
2,TCTTGTAAATCAGCAGGTTAAGAAAGCTGGCCAA,-0.269
3,ACTATTAGTTGACTTAGGGCAACCGTTACGACGC,0.195
4,CAAACTAGGTCCCGAAAGGTCAAAGTCGAATGAC,2.66
5,CGTCCACGGTCAGCAGGTCAGTGAAAGCGACGTG,-0.234
6,ATCGAAAGGTCGGAGGTGAGTATACCCACCCGAA,0.152
7,GCTTACGGGTCAAAGGTTATTGCATGAATAGAAT,1.81
8,ATTCGGAGGACAAAGGTCAGAGCTACGCCAGTGA,1.32
9,GGTAGCAGGCCATTTGGGTCACTCAATGACGGGC,0.494
10,GATACAGGGTCAGCTCGAGGCCAGAGTATGGAAA,0.917
11,GCTTGTAGATCAAGGTTAAGATAGACTAAGCTAA,-0.108
12,ACTATTAGATGAGACGAGGGCAACCGATAGGTTG,0.77
13,AATACAGGGTCAACGTAGGCCAGAGTACGCACAG,3.28
14,GCATGTAGGTAATACAAGGTGAAAGTCCGATTGT,-0.301
15,TCTATTAGTTGACGGGCAACCGACGAGTCCGTTT,0.718
16,GCTTTTAGATCAAGGTTAAGAAAGACTAAGCTAA,-0.0628
17,TCGAGTAGGTTACCAATGGGGCATTCTGCTTTCT,-0.862
18,CCTAGCGGGCCAGGGTCACTCAAGCATTTCGCTT,1.28
19,GCTTGTAGATCAAGGATAAGAAAGACTAAGCTAA,-0.57
20,ATATGTAGGTTAAGGGTCATCCAGGTTGGTTCGC,3.82

row,Sequence,PBM binding z-score
1,ACAGACAGGTGAGTGAAGGTAACTCACCTGGACG,-0.74
2,CGAACTAGGTCAGAACAGGTCAGTGAAGGATGAT,0.955
3,TCCATTAGTTGAAGGGCAACCGACGAGTCCGTTT,1.57
4,CCTAGTTCGTCAAGGTCACACACGCTATAGGTAC,6.91
5,CCTATTAGTTGACCACAAGGGCAACCGAAGCTCG,1.01
6,CCTATTAGTTGACCATAAGGGCAACCGCAGCTCG,0.923
7,TCTGCTAGGTCAGTTGGTAAGCTAACGAGCTGCC,-0.694
8,GCAGACAGGTGAAACGCAGGTAACTCAAGGTGGC,-0.202
9,CCTCGGAGGACAACAGGCGGTCAGAGCTGCCAGA,-0.0839
10,TCTTGTAGATCAAAAGAGGTTAAGAAAGTGCGCT,0.274
11,CCTACTGGGCCAAAAAGGTCATTGAAGCCGATAA,2.58
12,CAAACTAGGTCACGGAAGGTCAAAGTCGAATGAC,3.53
13,AGAATGAGGTTGTACGTAGATCAGGGAAGAAAGT,0.389
14,GTATCAAGGTGAATAGGTCGTTGATGAGTAGGCG,0.555
15,AGAACGAGGGCACGCTGAGATGATAGCAGAGTAG,0.452
16,AGTCAAAGTTCATCTAGATAACGTAAGATATGCT,4.4
17,CGAACTAGGTCAGAACAGGAGAGTGAAGGATGAT,0.129
18,CAAACTAGGTGACCGGAAGGTCAAAGTCCGCATG,2.49
19,ACAGACAGGTGAGTGAAGGAAACTCAGCTGGACG,-0.21
20,ATCCCAAGGTGATCGTGAGGTCGTTGATACTAAC,2.9
